The entries come from a sample that favours hits as a whole.
TbPYK inhibitor – qHTS of Trypanosoma Brucei Inhibitors; TbPYK enzyme, Kinase-Glo Plus ATP luminescence, 45 min; Potency, µM (top dose mostly 76.8 µM), for the others: top-dose activity, negative = inhibition, usual class: inhibitors; 410,000 tested, 0.12% active; AID 624173, 2012; also: potency is read from the fitted curve at half-maximal effect; % is scaled to controls: 0 for no effect and ±100 for the full control effect; nearly all actives have a fitted effect of over 50% in size
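Glycolytic pyruvate kinase of T. brucei was incubated with substrate, test compound and 130 uM ADP for 45 minutes at room temperature. Luminescent Kinase-Glo Plus signal was measured after 10 minutes.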
LmPK inhibitor – qHTS Assay for Inhibitors of Leishmania Mexicana Pyruvate Kinase (LmPK); Potency, µM (top dose mostly 57.5 µM), without a hit: top-dose activity change, negative = inhibition, usual class: inhibitors; 290,000 tested, 0.37% active; purified LmPK, Kinase-Glo ATP luminescence, 1 h; AID 1721, 2009; also: potency is read from the fitted curve at half-maximal effect; % is scaled to controls: 0 for no effect and ±100 for the full control effect
Target sequence (Q27686 whole entry, looked up): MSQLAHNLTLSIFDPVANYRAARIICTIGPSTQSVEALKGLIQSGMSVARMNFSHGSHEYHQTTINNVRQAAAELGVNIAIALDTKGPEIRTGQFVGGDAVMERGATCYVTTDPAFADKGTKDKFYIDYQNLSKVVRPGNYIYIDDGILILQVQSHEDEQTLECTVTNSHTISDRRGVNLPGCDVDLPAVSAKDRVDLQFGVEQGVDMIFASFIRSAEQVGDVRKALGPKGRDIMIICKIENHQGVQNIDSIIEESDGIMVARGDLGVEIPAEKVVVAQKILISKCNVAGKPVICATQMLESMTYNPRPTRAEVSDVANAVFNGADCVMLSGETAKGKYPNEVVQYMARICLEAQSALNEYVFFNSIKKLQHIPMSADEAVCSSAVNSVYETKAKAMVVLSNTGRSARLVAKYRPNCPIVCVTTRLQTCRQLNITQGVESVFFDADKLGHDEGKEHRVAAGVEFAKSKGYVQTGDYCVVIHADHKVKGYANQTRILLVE
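Pyruvate kinase activity monitored as ATP production (luciferase luminescence). Conditions: 0.1 nM enzyme, 0.5 mM PEP, 0.1 mM ADP, 1 h, RT; normalized against uninhibited and no-enzyme wells.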
CHX counter – Cycloheximide Counterscreen for Small Molecule Inhibitors of Shiga Toxin; cell reporter, cycloheximide protein synthesis inhibition counterscreen; max response, %; 300,000 tested, 12% active; in the data active = max response mostly above about 13%, no sharp cut-off; inactive = mostly below about 14%; also: read at 38.3 µM for the half of the compounds with a filed dose; 0% is about no effect
Shiga inhibitor – A qHTS for Small Molecule Inhibitors of Shiga Toxin; 290,000 tested, 9.2% active; Vero cells, Shiga toxin protein synthesis inhibition reporter; inhibition, % at 38.7 µM; in the data active = inhibition mostly above about 28%, no sharp cut-off; inactive = mostly below about 43%; also: 0% is about no effect
FBPA Giardia inh – qHTS Assay for Inhibitors of Fructose-1,6-bisphosphate Aldolase from Giardia Lamblia | AID 2451, 2010 | A8B2U2 | Potency, µM (highest dose often 59.6 µM), for inactives: at the highest dose activity, negative = inhibition, actives largely listed as inhibitors | 290,000 tested, 0.71% active | purified Giardia FBPA; also: potency is read from the fitted curve at half-maximal effect; % is scaled to controls: 0 for no effect and ±100 for the full control effect; nearly all actives have a fitted effect of over 55% in size
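40 nM FBPA preincubated 10 min at RT with compound (up to 57.5 uM final), then substrate plus GAPDH/TPI/NAD/arsenate coupling and diaphorase/resazurin added. Fluorescence read after 20 min at RT, 525/598 nm.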
Sm TGR inh – qHTS Assay for the Inhibitors of Schistosoma Mansoni Peroxiredoxins | Schistosoma mansoni thioredoxin glutathione reductase (TGR), Q962Y6 | 360,000 tested, 3% active | AID 485364, 2010 | Potency, µM (titrated, usually from 114 µM), without a hit: at the highest dose activity change, negative = inhibition, most hits filed as inhibitors | purified TGR, DTNB reduction, TNB absorbance 405 nm; also: potency is read from the fitted curve at half-maximal effect; % is scaled to controls: 0 for no effect and ±100 for the full control effect; nearly all actives have a fitted effect of over 60% in size
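TGR 20 nM + NADPH 100 uM (dispensed conc.), cpd preinc 15 min RT; start with NADPH (500 uM addition) then DTNB (15 mM addition). Kinetic TNB absorbance, 405 nm filter. Four-parameter Hill fit across titration.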
Numbers without * were called inactive. Unless noted, calls follow the shape of the dose curve; as a rule, active = well fitted curve in the direction sought with a large enough effect; inconclusive = small, poorly fitted or top-dose-only effect, or another doubt; inactive = no such curve, though single readings can be large; an effect the other way counts as inactive or inconclusive.

Cc1ccc(S(=O)(=O)C(CNC(=O)c2ccc(C(F)(F)F)cc2)c2ccco2)cc1 (configuration not stated) was read as TbPYK inhibitor -2.7% and Sm TGR inh inconclusive.
Cc1cc(C)nc(SCc2ccc(C(=O)NN=C3C4CC5CC(C4)CC3C5)cc2)n1 was read as TbPYK inhibitor 0.6%, LmPK inhibitor -0.8%, CHX counter -0.2, Shiga inhibitor -9.4, FBPA Giardia inh -0.4% and Sm TGR inh inconclusive.
For COc1cccc(NC(=O)N2CCN(c3cccc(C)c3C)CC2)c1 the results were TbPYK inhibitor -6.0%, LmPK inhibitor -1.0%, CHX counter 38.1*, Shiga inhibitor 66.2*, FBPA Giardia inh -5.3% and Sm TGR inh 6.8%.
Cc1cccnc1C(c1ccc(F)cc1)N(C)C(=O)C1CCN(CCOc2ccc(Cl)cc2Cl)CC1 (configuration not stated) was read as TbPYK inhibitor -4.2%.
CSc1ccc(NC(=O)NCc2ccccc2)cc1 was read as TbPYK inhibitor -2.6%, LmPK inhibitor -4.7%, CHX counter 44.3*, Shiga inhibitor 90.9*, FBPA Giardia inh -2.0% and Sm TGR inh 1.0%.
For C/C=C/c1ccc(OCC(=O)Nc2ccncc2)c(OC)c1 the results were TbPYK inhibitor -1.8%, LmPK inhibitor 7.2%, CHX counter 21.0*, Shiga inhibitor 38.6*, FBPA Giardia inh 0.5% and Sm TGR inh -31.6%.
CC(=O)c1ccc(S(=O)(=O)N2CCN(C(C)=O)CC2)cc1 was read as TbPYK inhibitor 2.5%, LmPK inhibitor 5.5%, CHX counter -0.9, Shiga inhibitor -8.5, FBPA Giardia inh 5.5% and Sm TGR inh -0.5%.
`C=CCNC(=O)/C(=C/c1ccco1)NC(=O)c1ccc(Br)o1` gave TbPYK inhibitor -10.0%, LmPK inhibitor 8.5%, CHX counter 8.6, Shiga inhibitor -0.9, FBPA Giardia inh inconclusive and Sm TGR inh 20µM*.
Screening Cc1ccc(NC(=O)C(C)N=C2NS(=O)(=O)c3ccccc32)cc1F (configuration not stated) returned TbPYK inhibitor 4.1%, LmPK inhibitor -0.9%, CHX counter 28.7*, Shiga inhibitor 63.4*, FBPA Giardia inh 5.3% and Sm TGR inh 6.1%.
For CCN(Cc1cccs1)C(=O)CN1C(=O)NC(c2ccccc2)(c2ccccc2)C1=O the results were TbPYK inhibitor 0.8% and Sm TGR inh -7.1%.
CCc1ccc(CNC(=O)CCS(=O)(=O)Cc2ccc(C)cc2)cc1 was read as TbPYK inhibitor 0.0%, LmPK inhibitor -3.8%, CHX counter -8.9, Shiga inhibitor -9.6 and Sm TGR inh 1.8%.
Screening O=C(Nc1ccc(Cl)cn1)c1cccc(OCc2ccccc2)c1 returned TbPYK inhibitor -2.9%, LmPK inhibitor -13.0%, CHX counter 21.5*, Shiga inhibitor 48.0*, FBPA Giardia inh 3.6% and Sm TGR inh 6.6%.
`COc1ccc(NCc2cc3cc4c(cc3n(CC(=O)Nc3ccc(C)cc3)c2=O)OCO4)cc1` gave TbPYK inhibitor 6.0% and Sm TGR inh -15.8%.
For CSCC[C@H](NC(=O)C1CCN(S(=O)(=O)c2ccc(C)cc2)CC1)C(=O)NCc1ccco1 the results were TbPYK inhibitor -8.9%, LmPK inhibitor 9.9%, CHX counter -0.9, Shiga inhibitor 8.1, FBPA Giardia inh 1.0% and Sm TGR inh 44.7µM*.
`COc1ccccc1/C=C1/C(=O)N(c2ccc([N+](=O)[O-])cc2)N=C1C` gave TbPYK inhibitor -6.3%, LmPK inhibitor 3.9%, CHX counter -0.8, Shiga inhibitor 13.9, FBPA Giardia inh -5.8% and Sm TGR inh 1.1%.
`Cc1cccc(-n2c(=O)c3ccccc3n(Cc3ccccc3)c2=O)c1` gave TbPYK inhibitor -4.9% and Sm TGR inh 9.1%.
Screening O=C(COC(=O)c1ccc2[nH]c3c(c2c1)CCCC3)Nc1ccccc1 returned TbPYK inhibitor 1.1%, LmPK inhibitor 0.4%, CHX counter 15.7*, Shiga inhibitor 41.7*, FBPA Giardia inh -1.7% and Sm TGR inh 9.0%.
COc1ccc(N2CCN(S(=O)(=O)c3ccc4c(c3)C(C(C)C)C(=O)N4)CC2)cc1 (configuration not stated) was read as TbPYK inhibitor -5.4% and Sm TGR inh -14.3%.
